{
  "source": "PubChem BioAssay AID1224854",
  "about": "(National Center for Advancing Translational Sciences (NCATS), 2016)",
  "note": "Results filed as inconclusive are left out. A call without a number means that no potency is given here. Active and inactive are the calls of the source. Calls follow the shape of the dose curve; as a rule, active = well fitted activation curve with a large enough effect; inconclusive = small, poorly fitted or top-dose-only effect; inactive = flat fitted curve, though single readings scatter.",
  "data": [
    {"experiment": "Cell viability assay for measurement of the protective activity of small molecules against cell death caused by Zika virus infection in human astrocytoma cells", "settings": "SNB-19 Zika virus cytoprotection, ATP luminescence, 72 h; series mostly up to 46.1 µM", "source_text": "National Center for Advancing Translational Sciences [NCATS] Johns Hopkins University School of Medicine Florida State University Assay Overview: Zika virus infection causes cell death in certain cell types including human neural progenitor cells (hNPCs), astrocytes, and astrocytoma cell line (SNB-19). This cell viability assay measures the ATP content (level) in human astrocytoma cells (SNB-19) using a luminescence readout that is proportional to viable cell numbers. Decrease in the luminescence signal after Zika virus infection indicates the cell death caused by Zika virus. Small molecule inhibitors […] the decreased luminescence signal after Zika virus infection, indicating the protective effect of that small molecule on the cell death caused by Zika virus infection. This observed protective effect of small molecules against Zika virus induced cell death may result from inhibition of virus replication or cellular response to the virus infection.\nAssay Protocol Summary: The medium for SNB-19 cells is composed of RPMI 1640 (ATCC, Cat.# 30-2001), 10% fetal bovine serum (FBS) (GE healthcare Life Sciences, Cat.# SH30071.03), and 1% Pen/Strep (Gibco, Cat.# 15140-122). The ATP content assay kit (PerkinElmer, Cat.# 6016731) was used to determine cell viability. The reagent was reconstituted and prepared as described by the manufacturer. Cells were seeded in 384- or 1536-well assay plates and cultured at 37 C with 5% CO2 for 16 to 20 hours. The typical cell seeding density in the 1536-well plate assay is 250 cells/well in 3ul medium for SNB-19 cells in tissue culture treated plates. Compounds were added to cells and incubated for one hour before addition of ZIKV solution to cells (2 FFU/cell). After incubation at 37 C with 5% CO2 for 72 hours, the reagent mixture of the ATP content assay kit was added to each well, followed by incubation at room temperature for 10 minutes. The luminescence intensity of the assay plates was measured using a ViewLux plate reader (PerkinElmer). […] The percentage inhibitions of the decreased cell viability by small molecule inhibitors were then calculated.", "values": [
      {"smiles": "O=c1c2ccccc2[se]n1-c1ccccc1", "Potency": "inactive"},
      {"smiles": "CN1CC[C@@]2(C)c3cc(OC(=O)Nc4ccccc4)ccc3N(C)[C@@H]12", "Potency": "inactive"},
      {"smiles": "CC(C)N[C@@H]1CCn2c(=O)[nH]c3cccc(c32)[C@@H]1O", "Potency": "inactive"},
      {"smiles": "COc1cccc2c1C(=O)c1c(O)c3c(c(O)c1C2=O)C[C@@](O)(C(=O)CO)CC3OC1CC(N2CCOC(OC)C2)C(O)C(C)O1", "note": "(stereo partly drawn)", "Potency": "388 nM (active)"},
      {"smiles": "S=C(SSC(=S)N1CCCCC1)N1CCCCC1", "Potency": "17300 nM (active)"},
      {"smiles": "CC(C)[C@H]1C(=O)N[C@H](CO)Cc2c[nH]c3cccc(c23)N1C", "Potency": "2450 nM (active)"},
      {"smiles": "Cc1ccc([N+](=O)[O-])[c]2c1[O][Hg]2", "Potency": "inactive"},
      {"smiles": "O=C1CCC[C@@H]2[C@H]3CCCN4CCC[C@@H](CN12)[C@@H]34", "Potency": "inactive"},
      {"smiles": "O=C(Nc1ccc(Br)cc1)c1cc(Br)cc(Br)c1O", "Potency": "inactive"},
      {"smiles": "O=S(=O)(CC1CS1)c1ccc(Oc2ccccc2)cc1", "note": "(stereo not drawn)", "Potency": "inactive"},
      {"smiles": "CN1CC(=O)N2C(Cc3c([nH]c4ccccc34)[C@H]2c2ccc3c(c2)OCO3)C1=O", "note": "(stereo partly drawn)", "Potency": "inactive"},
      {"smiles": "COP(=S)(OC)SCN1C(=O)c2ccccc2C1=O", "Potency": "inactive"},
      {"smiles": "CC(=C(CCOC(=O)C(C)C)SSC(CCOC(=O)C(C)C)=C(C)N(C=O)Cc1cnc(C)nc1N)N(C=O)Cc1cnc(C)nc1N", "Potency": "inactive"}
    ]}
  ]
}
